Values joined by “and” are separate entries in the source; they are usually repeats but may differ in a detail not shown here. Identical values can stand only once. Results filed as inconclusive are left out. Active and inactive are the calls of the source. How the source made its calls: active means hit-call score of the fitted dose curve at least 0.9, where 1 is the maximum; inconclusive means response in the unintended direction; inactive means score below 0.9.

The nature of the first test: ArunA_CellTiter_hNP: Viability Assessment in the ArunA Biomedical's Oris Neural Crest (hNC) Cell Migration Assay (AID 2283753). The gist of the method: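 Viability read with CellTiter 96 Aqueous One after 72 h chemical exposure of human hNP1 neuroprogenitors, which were plated on Matrigel in LIF/bFGF medium 16 h beforehand. Endpoint fitted in positive direction relative to DMSO.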
`Nc1nc(Cl)nc2c1ncn2[C@H]1C[C@H](O)[C@@H](CO)O1`: the AC50 was 0.345 µM (active).

Consider `CCCCC(CC)COP(=O)(OCC(CC)CCCC)OCC(CC)CCCC` (stereo not given), for which the compound was classed as inactive.

As to `Cc1ccc(-c2cc(C(F)(F)F)nn2-c2ccc(S(N)(=O)=O)cc2)cc1`, the AC50 was 76.5 µM (active).

A short description of the next test: ArunA_Migration_hNP: ArunA Biomedical's Oris Neuroprogenitor (hNP) Cell Migration Assay (AID 2283754). Here is the method:
(§1) ArunA_Migration_hNP is a cell-based, single-readout assay that uses human H9-derived neuroprogenitor stem cells (hNP1). Measurements were taken 72 hours after chemical dosing in a 96-well plate.ArunA_Migration_hNP is an assay component measured from the ArunA_Migration_hNP assay. It is designed to make measurements of cell migration, a form of distribution reporter, as detected with fluorescence intensity signals by HCS Fluorescent Imaging technology. Data from the assay component ArunA_Migration_hNP was analyzed at the endpoint, ArunA_Migration_hNP, in the positive analysis fitting direction relative to DMSO as the negative control and baseline of activity. Using a type of distribution reporter, loss-of-signal activity can be used to understand the cell migration. To generalize the intended target to other relatable targets, this assay endpoint is annotated to the neurodevelopment intended target family, where the subfamily is migration.
(§2) To assess the hNP and hNC migration and cell titer endpoints, 60,000 cells per well were plated onto Matrigel in basal growth medium with LIF and bFGF in a 96-well plate format. Plates were incubated for 16 h at 37C followed by a 72 h exposure to chemical in the test medium. For the migration endpoints, cells were seeded and incubated in presence of 'seeding stoppers' to prevent cell migration and growth into the detection zone. At the beginning of chemical exposure, stoppers were removed, and growth medium was replaced with test medium. In the case of the stopper control wells, stoppers remained in place following replacement of growth medium with test medium. Following 72 -h exposure to the test medium, cells were stained at 37C for 30-60 min with calcein-AM. Cell viability in the detection zone was quantitated using a Flexstation3 microplate reader (ex494 nm/em 517 nm). Corresponding cell titer endpoints were assessed for the hNP and hNC cells using the Promega CellTiter Aqueous One Solution Cell Proliferation Assay (Cat no. G3581; CellTiter 96). Finally, to gain insight into the mechanisms by which cells migrate into the detection zone, Ki-67 expression was quantified for 10 additional chemicals in the hNP and hNC systems. Additionally, cytochalasin D was used as a positive control to inhibit cell migration. Supplementing the AB2 Basal Medium: 1. Decontaminate the external surfaces of all supplement vials and the medium bottle with ethanol or isopropanol. 2. Aseptically open each supplement vial and add the amount indicated below to the basal medium with a pipette. To make 100 ml of complete medium: AB2 Neural Medium 96 mL, ANS Supplement 2 mL, bFGF (50 ug/mL) 40 uL, LIF (10 ug/mL) 100 uL, L-Glutamine (200 mM) 1 mL, Penicillin (5,000 U/mL)/ Streptomycin (5,000 ug/mL) 1 mL. 3. Supplemented medium should be stored at 2-8C, protected from light. The complete medium should be given a 2 week expiration date. Dispense the complete medium into aliquots to avoid repeated heating prior to each use.Plate Coating Protocol for hNP1 Neural Progenitor Expansion: To coat dishes perform the following steps: 1. Thaw BD Matrigel at 2-8C overnight. Matrix will gel rapidly at 22C to 35C. Keep Matrigel on ice and use pre-cooled pipettes, plates and tubes when preparing. Gelled Matrigel may be re-liquified if placed at 2-8C on ice for 24 to 48 hours. 2. Handle using aseptic technique in a laminar flow hood. 3. Once BD Matrigel Matrix is thawed, swirl vial to be sure that material is evenly dispersed. 4. […]
Regarding `Nc1nc(Cl)nc2c1ncn2[C@H]1C[C@H](O)[C@@H](CO)O1`, the AC50 was 289 nM (active) and 52.1 nM (active).

In the case of `CCCCC(CC)COP(=O)(OCC(CC)CCCC)OCC(CC)CCCC` (stereo not given), the compound was called inactive.

On to `Cc1ccc(-c2cc(C(F)(F)F)nn2-c2ccc(S(N)(=O)=O)cc2)cc1`, for which the AC50 is 81.9 µM (active).

In the case of `O=C1OC(c2ccc(O)cc2)(c2ccc(O)cc2)c2ccccc21`, the AC50 was 26.9 µM (active).

The nature of a further test: ArunA_Migration_hNC: ArunA Biomedical's Oris Neural Crest (hNC) Cell Migration Assay (AID 2283755). Here is the method:
as §1, with “ArunA_Migration_hNC” for “ArunA_Migration_hNP”, “embryonic neural crest” for “neuroprogenitor”, “(hNC).” for “(hNP1).”, “plate.ArunA_Migration_hNC” for “plate.ArunA_Migration_hNP”, “ArunA_Migration_hNC,” for “ArunA_Migration_hNP,”
as §2
For `Nc1nc(Cl)nc2c1ncn2[C@H]1C[C@H](O)[C@@H](CO)O1`, the AC50 was 120 nM (active) and 32 nM (active).

`CCCCC(CC)COP(=O)(OCC(CC)CCCC)OCC(CC)CCCC` (stereo not given): the compound was classed as inactive.

Consider `Cc1ccc(-c2cc(C(F)(F)F)nn2-c2ccc(S(N)(=O)=O)cc2)cc1`, for which the AC50 was 78.7 µM (active).

Turning to `O=C1OC(c2ccc(O)cc2)(c2ccc(O)cc2)c2ccccc21`, the AC50 was 15.9 µM (active).

The next test in a line: ArunA_NOG_NucleusCount: ArunA Biomedical's Neurite Outgrowth (NOG) Assay for Nucleus Count (AID 2283756). Put shortly: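 Viable neuron count, from Hoechst nuclei passing size and intensity gates, imaged at 20x on differentiated H9-derived human neurons. Exposure lasted 48 h from seeding; activity was scored relative to DMSO.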
In the case of `Nc1nc(Cl)nc2c1ncn2[C@H]1C[C@H](O)[C@@H](CO)O1`, the AC50 is 1.81 µM (active).

`CCCCC(CC)COP(=O)(OCC(CC)CCCC)OCC(CC)CCCC` (stereo not given): the compound was called inactive.

As to `Cc1ccc(-c2cc(C(F)(F)F)nn2-c2ccc(S(N)(=O)=O)cc2)cc1`, the half-maximal activity concentration (AC50) was 7.13 µM (active).

On to `O=C1OC(c2ccc(O)cc2)(c2ccc(O)cc2)c2ccccc21`, for which the result was inactive.

For orientation: AC50 means the concentration at which the activity in the assay is half-maximal.

Source of the values: PubChem BioAssay (EPA / NIEHS).
